Rows were chosen to be rich in hits. Some 19% of all compounds tested hit in one or more screens of this group.
TDP1 inh: qHTS Assay for Inhibitors of Tyrosyl-DNA Phosphodiesterase (TDP1); Tyrosyl-DNA phosphodiesterase 1 (Homo sapiens), Q9NUW8; recombinant TDP1, AlphaScreen DNA substrate cleavage; Potency, µM (highest dose often 130 µM), for inactives: at the highest dose activity change, negative = inhibition, hits mostly inhibitors; 350,000 tested, 0.28% active; AID 485290, 2010; also: potency is read from the fitted curve at half-maximal effect; % is scaled to controls: 0 for no effect and ±100 for the full control effect; nearly all actives have a fitted effect of over 40% in size
Target sequence (Q9NUW8 whole entry, looked up): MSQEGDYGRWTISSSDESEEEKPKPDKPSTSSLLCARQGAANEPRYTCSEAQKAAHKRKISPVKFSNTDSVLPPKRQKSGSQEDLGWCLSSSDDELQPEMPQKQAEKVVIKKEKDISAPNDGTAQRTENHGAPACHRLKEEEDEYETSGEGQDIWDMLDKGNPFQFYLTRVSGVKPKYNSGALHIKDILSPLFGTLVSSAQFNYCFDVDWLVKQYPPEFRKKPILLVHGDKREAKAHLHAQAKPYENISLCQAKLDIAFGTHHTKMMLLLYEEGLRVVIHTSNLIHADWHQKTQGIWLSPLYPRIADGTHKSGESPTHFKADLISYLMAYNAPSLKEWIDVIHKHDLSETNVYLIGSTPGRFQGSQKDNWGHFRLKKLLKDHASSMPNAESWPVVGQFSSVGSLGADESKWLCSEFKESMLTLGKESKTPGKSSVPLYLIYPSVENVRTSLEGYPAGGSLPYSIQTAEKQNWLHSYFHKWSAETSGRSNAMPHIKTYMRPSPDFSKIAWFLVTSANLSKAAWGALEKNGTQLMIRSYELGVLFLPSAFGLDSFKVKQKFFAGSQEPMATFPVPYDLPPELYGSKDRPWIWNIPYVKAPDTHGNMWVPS
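Recombinant human Tdp1 (E. coli-expressed, 1 nM final) preincubated with compounds 15 min at room temperature, then 5'-biotin/3'-phosphotyrosine-FITC DNA substrate (15 nM final) added for 5 min. AlphaScreen beads (10 ug/ml final) added 10 min; cleavage lowers signal.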
TDP1 cell noCPT: qHTS for Inhibitors of human tyrosyl-DNA phosphodiesterase 1 (TDP1): qHTS in cells in absence of CPT. DT40 Tdp1-/- hTDP1 cells, no CPT, ATP luminescence, 48 h. Potency, µM (highest dose often 46.2 µM), without a hit: at the top dose activity change, negative = growth inhibition, usual class: inhibitors. 420,000 tested, 15% active. AID 686978, 2013; also: potency is read from the fitted curve at half-maximal effect; % is scaled to controls: 0 for no effect and ±100 for the full control effect; nearly all actives have a fitted effect of over 55% in size
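Camptothecin absent (DMSO only). Human TDP1-complemented DT40 knockout cells, 400 cells/well, 37 °C for minimum 48 hr; ATP measured via CellTiter-Glo, 30 min dark incubation, luminescence.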
IL-1B inflam inh: qHTS for Inhibitors of Inflammasome Signaling: IL-1-beta AlphaLISA Primary Screen; THP-1 LPS/ATP IL-1B secretion, AlphaLISA, 16 h; stronger effect = lower value; activity change, % at 57.5 µM; 360,000 tested, 4.7% active; in the data active = activity change below about -50%; inconclusive = mostly about -30% to -49%; also: % is scaled to controls: 0 for no effect and ±100 for the full control effect
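Secreted IL-1B measured by AlphaLISA bead assay after 16 h compound exposure of THP-1 cells; compounds (final up to 57.5 uM) added 1 h before LPS (250 ng/mL) and ATP (1.25 mM) stimulation; lower signal means less secretion.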
TDP1 cell CPT: qHTS for Inhibitors of human tyrosyl-DNA phosphodiesterase 1 (TDP1): qHTS in cells in presence of CPT. chicken DT40 Tdp1-/-;hTDP1 cells + 20 nM CPT, ATP luminescence, 48 h. Potency, µM (doses to about 46.2 µM), without a hit: at the highest dose activity change, negative = growth inhibition, usual class: inhibitors. 420,000 tested, 12% active; also: potency is read from the fitted curve at half-maximal effect; % is scaled to controls: 0 for no effect and ±100 for the full control effect; nearly all actives have a fitted effect of over 55% in size
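Chicken DT40 Tdp1-/- cells stably complemented with human TDP1 were seeded at 400 cells/well in medium containing 20 nM camptothecin, exposed to pin-transferred compounds, and grown at 37 °C for at least 48 hr. Viability was read as ATP luminescence.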
TGFb SMAD3 inh: qHTS for Inhibitors of TGF-b | HepG2 CAGA-GFP TGF-b/SMAD3 reporter, GFP fluorescence, 18 h; TGF-beta stimulated, 500 pg/mL final | Potency, µM (top dose mostly 46.1 µM), for the others: at the highest dose activity, negative = inhibition, most hits filed as inhibitors | 410,000 tested, 1.2% active; also: potency is read from the fitted curve at half-maximal effect; % is scaled to controls: 0 for no effect and ±100 for the full control effect; nearly all actives have a fitted effect of over 65% in size
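Cell-based qHTS in HEPG2 carrying a CAGA-GFP Smad reporter; compounds added before 500 pg/mL final TGF-beta, 18 h incubation at 37 degrees C, GFP fluorescence quantified per cell by imaging cytometry.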
HepG2 tox: qHTS for Inhibitors of TGF-b: Cytotox Counterscreen; Potency, µM (titrated, usually from 46.1 µM), for inactives: top-dose activity change, negative = cytotoxicity, usual class: cytotoxic; HepG2 CAGA-GFP viability, ATP luminescence, 18 h; 410,000 tested, 0.76% active; also: potency is read from the fitted curve at half-maximal effect
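CellTiter-Glo luminescence gave cytotoxicity after 18 hours at 37 degrees C. The cells were HepG2 CAGA-GFP in 1% FBS DMEM, stimulated with 500 pg/mL TGF-beta after compound addition. %Activity was normalised to no-cell wells (complete cell-killing) and DMSO (no toxicity), and curves were fitted and classified.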
* marks the source's active call; other numbers are inactive results; [ ] = dose if it differs, or a comment. Unless noted, calls follow the shape of the dose curve; as a rule, active = well fitted curve in the direction sought with a large enough effect; inconclusive = small, poorly fitted or top-dose-only effect, or another doubt; inactive = no such curve, though single readings can be large; an effect the other way counts as inactive or inconclusive.

For O=C(Nc1nnc(-c2ccncc2)o1)c1ccc(Br)s1 the results were TDP1 inh 10%, TDP1 cell noCPT 13µM*, IL-1B inflam inh 50, TDP1 cell CPT 15µM*, TGFb SMAD3 inh -17% and HepG2 tox -49%.
O=C(NCC(c1cccnc1)N1CCN(c2ccc(F)cc2)CC1)OCc1ccccc1 (configuration not stated) was read as TDP1 inh -4%, TDP1 cell noCPT 15µM*, IL-1B inflam inh -17, TDP1 cell CPT inconclusive, TGFb SMAD3 inh inconclusive and HepG2 tox -1%.
For NCCCn1c(C(=O)c2ccc(Cl)cc2)c2ccc([N+](=O)[O-])cc2[n+]1[O-] the results were TDP1 inh 6%, TDP1 cell noCPT 4.1µM*, IL-1B inflam inh -60*, TDP1 cell CPT 4.1µM*, TGFb SMAD3 inh 10µM* and HepG2 tox -32%.
Cc1nc(Nc2ccc3c(c2)OCCO3)c2c(C)c(C)sc2n1 was read as TDP1 inh 6%, TDP1 cell noCPT 21µM*, IL-1B inflam inh -15, TDP1 cell CPT inconclusive, TGFb SMAD3 inh 6% and HepG2 tox -14%.
Cc1ccc2c(c1)[C@H]1[C@H](CO2)[C@H](c2ccccc2)[C@]2(C)C(=O)Nc3ccc(F)cc3C(=O)N12 was read as TDP1 cell noCPT 21µM*, IL-1B inflam inh -61*, TDP1 cell CPT 21µM*, TGFb SMAD3 inh -20% and HepG2 tox -27%.
C=C(C1=CCN(S(=O)(=O)C(C)(C)C)[C@H]1CCO)c1ccccc1 was read as TDP1 cell noCPT 16µM*, IL-1B inflam inh 21, TDP1 cell CPT inconclusive, TGFb SMAD3 inh 6% and HepG2 tox -9%.
CCOC(=O)CNC(=O)CSc1nc(-c2ccc(C)cc2)ns1 was read as TDP1 inh -6%, TDP1 cell noCPT -20%, IL-1B inflam inh -152*, TDP1 cell CPT -6%, TGFb SMAD3 inh -7% and HepG2 tox -17%.
Screening c1ccc(CN2CCN(Cc3c[nH]c4ccccc34)CC2)cc1 returned TDP1 cell noCPT 10µM*, IL-1B inflam inh -16, TDP1 cell CPT 2.1µM*, TGFb SMAD3 inh -2% and HepG2 tox -30%.
COc1ccc(CC(=O)Nc2nc(-c3ccc(OC)c(OC)c3)cs2)cc1OC was read as TDP1 inh 11%, TDP1 cell noCPT 21µM*, IL-1B inflam inh -86*, TDP1 cell CPT inconclusive, TGFb SMAD3 inh -14% and HepG2 tox -20%.
Screening C[C@@H]1CC[C@@]2(OC1)O[C@H]1C[C@H]3[C@@H]4CC[C@H]5C[C@@H](O)CC[C@]5(C)[C@H]4CC(=O)[C@]3(C)[C@H]1[C@@H]2C returned TDP1 cell noCPT -10%[21.1 µM] and TDP1 cell CPT 17%[21.1 µM].
Screening CCOC(=O)c1cc2c(=O)n3cccc(C)c3nc2n(CCCOC)c1=NC(=O)c1cccnc1 returned TDP1 inh 1%, TDP1 cell noCPT 23µM*, IL-1B inflam inh inconclusive, TDP1 cell CPT -28%, TGFb SMAD3 inh 32% and HepG2 tox -17%.
For COc1ccc(-c2cnnc(N/N=C/c3ccc(O)c(OC)c3)n2)cc1 the results were TDP1 inh 1%, TDP1 cell noCPT 5.2µM*, IL-1B inflam inh -27, TDP1 cell CPT 5.2µM*, TGFb SMAD3 inh -13% and HepG2 tox -42%.
O=c1cc(-c2ccccc2)oc2ccc3ccccc3c12 was read as TDP1 cell noCPT inconclusive, IL-1B inflam inh 6, TDP1 cell CPT inconclusive, TGFb SMAD3 inh -8% and HepG2 tox -18%.
Cc1cc(C)cc(NC2=CC(c3cccc(F)c3)N(c3cc(C)cc(C)c3)C2=O)c1 (configuration not stated) was read as TDP1 inh -2%, TDP1 cell noCPT inconclusive, TDP1 cell CPT inconclusive, TGFb SMAD3 inh 23% and HepG2 tox -3%.
For Cc1[nH]nc2c1C(c1c[nH]c3ccccc13)C(C#N)=C(N)O2 (configuration not stated) the results were TDP1 inh 1%, TDP1 cell noCPT 0%, IL-1B inflam inh -5, TDP1 cell CPT 1%, TGFb SMAD3 inh -24% and HepG2 tox -7%.
`O=C(c1ccc2c3c(cccc13)C(=O)N(O)C2=O)N1CCCCC1` gave TDP1 inh 2%, TDP1 cell noCPT 7.3µM*, IL-1B inflam inh -11, TDP1 cell CPT 8.2µM*, TGFb SMAD3 inh 0% and HepG2 tox -13%.
Screening CCOC(=O)[C@]12CCC=C1N(Cc1ccc3c(c1)OCO3)C(=O)[C@H](CC(=O)NCCC(C)C)C2 returned TDP1 cell noCPT 18µM*, IL-1B inflam inh 2 and TDP1 cell CPT inconclusive.
For O=C(NCCc1ccc(Cl)cc1)c1ccc(CSCc2ccc(Cl)cc2)o1 the results were TDP1 inh 0%, TDP1 cell noCPT inconclusive, TDP1 cell CPT inconclusive, TGFb SMAD3 inh -30% and HepG2 tox -28%.
Screening CCOC(=O)c1c(NC(=O)CN2C(=O)NC3(CCC(C)CC3)C2=O)sc(C)c1-c1ccc(C)cc1 (configuration not stated) returned TDP1 inh 8%, TDP1 cell noCPT 18µM*, IL-1B inflam inh 26, TDP1 cell CPT 21µM*, TGFb SMAD3 inh 1% and HepG2 tox 3%.
O=C(Cn1c(=O)oc2ccccc21)Nc1ccc(Br)cc1 was read as TDP1 cell noCPT -2%, IL-1B inflam inh -4, TDP1 cell CPT -1%, TGFb SMAD3 inh 10% and HepG2 tox -14%.
CC[C@@H](C(=O)n1nc(C)cc1C)[C@H](NS(=O)(=O)c1ccc(C)cc1)c1ccccc1 was read as TDP1 inh 0%, TDP1 cell noCPT 21µM*, IL-1B inflam inh 5, TDP1 cell CPT inconclusive, TGFb SMAD3 inh inconclusive and HepG2 tox 4%.
For CCOC(=O)c1c(C)[nH]c(C)c1S(=O)(=O)N1CCC(C(=O)N2CCN(c3ccccc3)CC2)CC1 the results were TDP1 inh 2%, TDP1 cell noCPT -25%, TDP1 cell CPT -18%, TGFb SMAD3 inh -20% and HepG2 tox -8%.

Assay outcomes (PubChem)
